Screens as filed in PubChem BioAssay.
Only some compounds are listed: those with a hit (about 1.8% of all), similar ones and a draw of the others.
PP1 inh – counter-screen for PP5 inhibitors: inhibitors of human PP1-alpha. P62136. purified PP1alpha, OMFP fluorescence. inhibition, % at 6.7 µM. 320,000 tested, 0.9% active;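 active = inhibition above the mean inhibition of all tested compounds plus 3 SD, computed separately for each screening campaign, cut at about 15% in these data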
Target sequence (P62136 whole entry, looked up): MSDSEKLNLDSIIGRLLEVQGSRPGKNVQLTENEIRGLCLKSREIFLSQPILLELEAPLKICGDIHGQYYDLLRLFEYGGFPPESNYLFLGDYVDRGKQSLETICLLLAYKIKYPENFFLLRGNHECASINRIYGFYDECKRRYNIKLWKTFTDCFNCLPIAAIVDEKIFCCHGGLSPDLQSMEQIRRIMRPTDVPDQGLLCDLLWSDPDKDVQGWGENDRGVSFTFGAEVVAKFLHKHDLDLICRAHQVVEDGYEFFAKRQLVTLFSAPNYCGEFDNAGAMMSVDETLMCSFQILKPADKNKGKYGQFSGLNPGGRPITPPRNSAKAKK
LYPLA1 counter – blocks human lysophospholipase 1, a PME1 counter-screen; recombinant LYPLA1, FP-Rh probe fluorescence polarization; inhibition, % at 5.9 µM; 320,000 tested, 0.16% active;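 active = inhibition above the mean of all tested compounds plus 3 SD, set per campaign, cut at about 14% in these data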;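 also: inhibitors block serine hydrolase probe labeling of LYPLA1 so polarization falls; 0% = enzyme with DMSO and 100% = wells lacking LYPLA1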
PME-1 primary – blocks human protein phosphatase methylesterase 1; Q9Y570; recombinant PME-1, FP-Rh probe fluorescence polarization; inhibition, % at 5.9 µM; 320,000 tested, 0.53% active; AID 2130;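 active = inhibition above the campaign mean of all compounds plus 3 SD, cut at about 26% in these data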;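 also: competitive labeling of PME-1 active site by serine hydrolase directed probe; 0% = PME-1 with DMSO and 100% = wells lacking PME-1 enzyme; inhibitors block probe labeling so polarization falls and inhibition rises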
Fam108B counter – blocks mouse Fam108B hydrolase in RBBP9 counter-screen; recombinant Fam108B, FP-Rh probe fluorescence polarization; inhibition, % at 9.51 µM; 300,000 tested, 0.33% active; AID 1947;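 active = inhibition above the screen mean inhibition plus 3 SD, computed separately per campaign, cut at about 18% in these data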;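 also: inhibitors lower polarization as less probe binds the enzyme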
PP5 primary – blocks human protein phosphatase 5 activity; P53041; purified PP5c, OMFP substrate fluorescence; inhibition, % at 6.7 µM; 320,000 tested, 0.18% active; AID 1987;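 active = inhibition above the campaign's mean inhibition across all tested compounds plus 3 SD, cut at about 9.5% in these data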;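 also: 0% = DMSO only and 100% = 100 µM cantharidin control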
LYPLA2 counter – LYPLA2 (human) inhibition in PME1 counter-screen | 320,000 tested, 0.38% active | recombinant LYPLA2, FP-Rh probe fluorescence polarization | AID 2177 | O95372 | inhibition, % at 5.9 µM;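 active = inhibition above the screen-wide mean plus 3 SD, limit set per campaign, cut at about 26% in these data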;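 also: 0% = LYPLA2 with DMSO and 100% = wells lacking LYPLA2 enzyme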
Target sequence (O95372 whole entry, looked up): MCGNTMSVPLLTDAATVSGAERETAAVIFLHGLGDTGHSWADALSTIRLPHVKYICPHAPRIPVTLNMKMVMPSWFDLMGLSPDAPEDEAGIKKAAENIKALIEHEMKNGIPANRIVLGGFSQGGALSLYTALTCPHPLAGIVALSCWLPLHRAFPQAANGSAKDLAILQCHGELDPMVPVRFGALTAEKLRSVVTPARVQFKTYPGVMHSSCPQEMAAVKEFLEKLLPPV
PP1 confirm – confirmation of human PP1 phosphatase inhibitors; shares compounds with PP1 inh; purified PP1alpha, OMFP substrate fluorescence; inhibition, % at 6.7 µM; 1,900 tested, 52% active;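 active = mean PP1 inhibition above a set limit taken from the earlier primary screen, cut at about 15% in these data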
PP5 counter – inhibits human PP5 phosphatase in PP1 counter-screen | 1,900 tested, 4% active | purified PP5c, OMFP fluorescence | AID 2360 | shares compounds with PP1 inh | inhibition, % at 6.7 µM;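 active = mean PP5 inhibition over triplicate wells above about 9.5% taken from the earlier PP1 screen, limit read from the data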
Starred values were filed as active, the others as inactive; . = no result given.

SMILES	PP1 inh	LYPLA1 counter	PME-1 primary	Fam108B counter	PP5 primary	LYPLA2 counter	PP1 confirm	PP5 counter
CC(C)c1ccc(C2CC(=O)c3cnc(N4CCc5ccccc5C4)nc3C2)cc1 (stereo unspecified)	4	-2	-9	4	2	5	.	.
C=Cn1cc[n+](CC(=O)c2ccc(-c3ccccc3)cc2)c1	22*	-1	-4	1	2	-1	-2	0
O=C(Nc1ccc(S(=O)(=O)Nc2nccs2)cc1)c1ccc(N2C(=O)c3ccccc3C2=O)cc1	28*	-34	-66	-49	-2	-87	15	-1
COc1cc2c(cc1OC)CN(c1nc(CN3CCCCC3)nc3sc4c(c13)CCCC4)CC2	18*	-3	-12	-4	4	0	-2	-5
CC1CCC2(CC1)NC(=O)N(CC(=O)NCc1ccc(F)cc1)C2=O (stereo unspecified)	-3	1	7	.	4	-3	.	.
CCOc1cccc2sc(N(CCCN(C)C)C(=O)c3ccc(S(=O)(=O)N4CCc5ccccc5C4)cc3)nc12	13	-2	4	-3	9	8	.	.
CN(CCOc1ccccc1)C(=O)C1CCC(=O)N(CCCN2CCCC2=O)C1 (stereo unspecified)	-1	3	1	-2	2	2	.	.
Cc1cccc(NC(=O)NCc2ccc3c(c2)cc(C)n3C)c1	14	0	-4	-2	1	-8	.	.
CCCCCCc1cc2cc(-c3nnc(-c4ccccc4OC)o3)c(=O)oc2cc1O	20*	0	2	8	-4	-2	2	-13
COc1ccc(S(=O)(=O)N2CCCC2CNC(=O)C(=O)NCc2ccccc2)cc1 (stereo unspecified)	33*	-4	2	2	-1	-5	-5	-5
O=C(CSc1nc(O)cc(=O)n1-c1ccccc1)NCc1ccccc1	3	0	0	2	3	4	.	.
O=C(Nc1ccc(C(=O)NCCCN2CCN(c3ccc(F)cc3)CC2)cc1)C1=CSCCO1	-1	0	0	2	2	4	.	.
CCN(CC)C(=O)CSc1nc2ccccc2c(=O)n1-c1cccc(OC)c1	-1	-2	7	-5	-2	-5	.	.
COc1ccccc1/C=C/c1ccc2cccc(O)c2n1	23*	-5	9	10	2	3	15	-1
Cc1ccc(S(=O)(=O)N2[C@@H](c3cccc(Cl)c3)C(C(=O)O)=CC[C@H]2c2ccc(Cl)cc2)cc1	19*	-7	1	-5	2	-3	10	2
O=C1NC(=O)/C(=C\c2ccc(OCc3cccc([N+](=O)[O-])c3)cc2)N1	43*	0	-4	-2	0	3	20*	0
CCN1CCN(C(=O)c2ccc(N3CC4CC(C3)c3cccc(=O)n3C4)c(NC(=O)c3cc(OC)cc(OC)c3)c2)CC1 (stereo unspecified)	-6	-4	0	-10	3	2	.	.
O=[N+]([O-])c1ccc(N2CCCCC2)c(Cl)c1N1CCCCC1	47*	-2	-8	2	1	-3	-2	-3
Oc1c(C(Nc2ccccn2)c2cccnc2)cc(Cl)c2cccnc12 (stereo unspecified)	22*	1	2	2	3	5	19*	-3
CC(C)c1ccc(N=C(N)N=C(N)N)cc1	1	-3	0	2	-1	-3	.	.
CCN(CC)CCN(C(=O)c1ccc2c(c1)CCCC2)c1nc2cc(OC)c(OC)cc2s1	24*	0	2	0	17*	1	-3	2
CCOC(=O)CSc1nnc(CSc2nc3sc4c(c3c(=O)[nH]2)CCC4)n1C	5	-2	-1	2	0	9	.	.
Cc1c(-c2ccc(Cl)cc2)oc(=O)c2c(N)n(-c3ccccc3)nc12	23*	-6	-12	-11	1	-3	28*	-3
CCN1/C(=C/C(C)=C/c2sc3ccccc3[n+]2CC)Sc2ccccc21	23*	-156	-338	-272	10*	-328	3	10
CCN(C(=O)c1c(C)noc1C)c1c(N)n(Cc2ccccc2)c(=O)[nH]c1=O	-4	-1	1	.	3	3	.	.
SMILES	PP1 inh	LYPLA1 counter	PME-1 primary	Fam108B counter	PP5 primary	LYPLA2 counter	PP1 confirm	PP5 counter
COc1c(O)cc2c(c1O)[C@@H]1O[C@H](CO)[C@@H](O)[C@H](O)C1OC2=O (stereo partly specified)	-3	2	0	0	1	0	.	.
Cc1cc(C(=O)CSc2nn(-c3ccccc3)c(=S)s2)c(C)n1Cc1ccco1	20*	-3	-7	-5	3	5	15	-2
O=C1NN(c2ccc(Cl)c(Cl)c2)C(=O)/C1=C/c1cccc(OC(=O)c2cccs2)c1	27*	-12	37*	4	2	4	23*	0
COC(=O)c1cc2c(-c3ccccc3)c(C)c3ccccn3c-2c1C(=O)OC	4	2	5	6	2	6	.	.
CC(=O)N1CCN(c2ccccc2NC(=O)c2cc(Br)ccc2Cl)CC1	3	-2	23	9	0	-1	.	.
NC(=NCCCCCCN=C(N)/N=C(\N)Nc1ccc(Cl)cc1)/N=C(\N)Nc1ccc(Cl)cc1	20*	-2	-5	1	5	2	5	0
CC(C)(C)C1CCC2(CC1)Nc1cccc3cccc(c13)N2	31*	-9	-8	1	-1	-9	25*	4
CCN(CC)CCNC(=O)c1cn(CC)c2ccc(S(=O)(=O)N(C)C3CCCCC3)cc2c1=O	-5	-2	22	-3	-2	3	.	.
CCOc1ccc2nc(NC3=NC(c4ccc(OC)cc4)CC(=O)N3)nc(C)c2c1 (stereo unspecified)	39*	0	-12	-11	4	-5	11	-2
O=C(Nc1nnc(-c2ccccn2)o1)c1cccc(Cl)c1	25*	-2	-6	3	-2	3	5	-3
O=C(Nc1ccc(C(F)(F)F)cc1)C1CCCCN1S(=O)(=O)c1ccccc1 (stereo unspecified)	0	-6	-7	.	5	1	.	.
NC(=O)CC(NC(=O)Cc1cccc2ccccc12)c1ccc(N2CCc3ccccc3C2)c([N+](=O)[O-])c1 (stereo unspecified)	18*	-10	-4	-2	1	-3	17*	-1
